Sampled rows, rich in hits. Any-hit rate of the full collection: about 3%.
BH1578 lux ind = inducers of Vibrio cholerae quorum light production without autoinducers, primary screen, BH1578 luxS cqsA deficient, single point; V. cholerae BH1578 lux reporter, luminescence, 6 h; activation, % at 18.7 µM; hit rate 0.16% among 350,000; AID 588436, 2011; in the data active means activation mostly above about 9.7%, no sharp cut-off
GDH-TPI counter-1 = GDH-TPI coupling enzyme inhibitors, primary screen, artefact control for M. tuberculosis FBA inhibitor project, biochemical, absorbance, full deck. GDH-TPI coupled enzyme counterscreen, NADH absorbance. inhibition, % at 4.8 µM. hit rate 1.2% among 360,000; in the data active means inhibition above about 30%;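 further: 0% = DMSO wells and 100% = wells lacking the enzyme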
Mtb FBA inh = Mtb FBA enzyme inhibitors, primary screen, biochemical, fluorescence, strain H37Rv | Fructose-bisphosphate aldolase (Mycobacterium tuberculosis (strain ATCC 25618 / H37Rv)), … | purified M. tuberculosis FBA, fluorescence read-out | inhibition, % at 1 µM | hit rate 2.3% among 360,000 | AID 588726, 2011;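 further: 0% = vehicle and 100% = reference inhibitor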
Target sequence (P9WQA3 whole entry, looked up): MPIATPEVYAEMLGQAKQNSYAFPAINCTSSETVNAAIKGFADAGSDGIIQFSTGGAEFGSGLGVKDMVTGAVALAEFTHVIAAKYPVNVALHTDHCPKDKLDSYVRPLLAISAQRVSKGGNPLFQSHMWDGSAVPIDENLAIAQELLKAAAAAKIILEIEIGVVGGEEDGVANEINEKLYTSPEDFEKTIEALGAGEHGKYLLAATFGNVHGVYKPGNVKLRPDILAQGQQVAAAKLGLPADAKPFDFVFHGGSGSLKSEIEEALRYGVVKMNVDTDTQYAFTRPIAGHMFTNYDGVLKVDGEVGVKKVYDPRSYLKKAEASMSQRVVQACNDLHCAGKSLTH
BioA inh = M. tuberculosis BioA enzyme inhibitors, primary screen, biochemical, plate reader, single point, HTS; purified M. tuberculosis BioA enzyme; hit rate 0.096% among 360,000; 7,8-diaminopelargonic acid synthase BioA (Mycobacterium tuberculosis); inhibition, % at 9.99 µM; in the data active means inhibition above about 40%
Mtb FBA inh conf = M. tuberculosis aldolase blockers, biochemical, fluorescence, strain H37Rv, confirmation; shares compounds with Mtb FBA inh; purified M. tuberculosis FBA, fluorescence read-out; inhibition, % at 1 µM; hit rate 78% among 5,600;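 further: 0% = vehicle wells and 100% = reference inhibitor wells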
GDH-TPI counter-2 = GDH-TPI coupling enzyme inhibitors, artefact control for M. tuberculosis FBA inhibitor project, biochemical, fluorescence, high throughput; hit rate 81% among 5,600; inhibition, % at 1 µM; GDH-TPI coupled enzyme counterscreen; shares compounds with Mtb FBA inh; in the data active means inhibition above about 10%
GDH-TPI dose = GDH-TPI coupling enzyme inhibitors, dose response, artefact control for M. tuberculosis FBA inhibitor project, biochemical, fluorescence, IC50; shares compounds with Mtb FBA inh; GDH-TPI coupled enzyme assay, artifact counterscreen; IC50, µM; hit rate 79% among 170; AID 652145, 2013; call rule not given here
The depositor's hits bear a star; i = inactive; nt = not tested or not shown; + = active, no number; ! = not confirmed by another sample. Unless noted, no stated cut-off is given here; in the data, active means inhibition above about 27%; inactive means the rest.

SMILES	BH1578 lux ind	GDH-TPI counter-1	Mtb FBA inh	BioA inh	Mtb FBA inh conf	GDH-TPI counter-2	others
Cc1c(OCC(=O)NC2CCN(Cc3ccccc3)CC2)ccc2c3c(c(=O)oc12)CCC3	-0.7	5.2	10.2	-1.2	nt	nt
Oc1ccc(-c2cn3ccccc3n2)cc1	i	16.6	56.5*	nt	-5.7	-5.2
Cc1ccc(-c2cc(-c3ccc(F)cc3)c(C#N)c(N)n2)o1	-0.4	2.5	46.8*	0.1	+	173.4*
COc1ccc(-c2nc3ccc(C)cn3c2Cc2cccc(Cl)c2)cc1OC	nt	nt	33.1*	30.3	106.6*	76.0*
COc1cccc(-c2c(-c3cc(OC)cc(OC)c3)n(C)c3ccc(-c4cnc(OC)nc4)cc23)c1	i	-5.9	3.9	-2.1	nt	nt
COc1ccc(NC(=O)N(C)C[C@H]2Oc3c(NC(=O)C4CCOCC4)cccc3C(=O)N([C@H](C)CO)C[C@H]2C)cc1	nt	nt	nt	-1.8	nt	nt
CO[C@@H]1CN(C)C(=O)c2ccc(NC(=O)c3ccccn3)cc2OC[C@@H](C)N(CC2CC2)C[C@H]1C	nt	nt	nt	0.8	nt	nt
CN1CCN(C(=O)C[C@H]2CC[C@H](NC(=O)c3ccc4c(c3)OCO4)[C@@H](CO)O2)CC1	nt	nt	nt	-1.8	nt	nt
C[C@@H]1CCCCO[C@H](CN(C)C(=O)NC2CCCCC2)[C@H](C)CN([C@H](C)CO)C(=O)c2cc(NC(=O)c3ccccc3)ccc2O1	nt	nt	nt	-4.9	nt	nt
CCOC(=O)Cc1c(Cl)c2ccccc2[nH]c1=O	-0.3	5.0	1.0	-0.9	nt	nt
CC1=CC(c2ccccc2)n2nc(N3C(=O)CCC3=O)nc2N1 (stereo unspecified)	i	3.5	104.4*	0.8	73.8*	41.4*
COCCCNC(=S)N(CCO)Cc1cc2cc3c(cc2[nH]c1=O)OCO3	-0.2	20.6	30.8*	-0.3	+	+
CCN(CC)CCNc1c2c(c(C#N)c3nc4ccccc4n13)CCCC2	-1.3	10.3	11.3	7.5	nt	nt
CCOC(=O)c1sc2nc(C)nc(NCc3ccccc3OC)c2c1C	-0.6	4.7	-0.4	-0.8	nt	nt
COc1cc2c(cc1OC)C(C)N(C(=O)c1cc3c(s1)-c1ccccc1OC3)CC2 (stereo unspecified)	i	18.8	58.8*	-1.4	36.7*	32.6*
NC(=O)c1c(NC(=O)C(=O)N2CCOCC2)sc2c1CCC2	i	19.7	33.5*	-0.6	117.1*	89.0*
O=C(N/N=C/c1ccc(Sc2ccccn2)o1)c1cccc([N+](=O)[O-])c1	-3.8	24.8	-4.6	5.7	nt	nt
C[C@@H]1CCCCO[C@@H](CN(C)C(=O)Nc2cccc3ccccc23)[C@H](C)CN([C@H](C)CO)C(=O)c2cc(NS(=O)(=O)c3ccc(F)cc3)ccc2O1	nt	nt	nt	-2.0	nt	nt
Clc1ccc(-c2ccnc(-n3cccc3)n2)s1	-0.6	15.8	45.3*	-1.8	+	156.9*
COc1ccc(NC(=O)N(C)C[C@@H]2Oc3ccc(NC(=O)C4CCCCC4)cc3C(=O)N([C@H](C)CO)C[C@@H]2C)cc1	nt	nt	nt	6.0	nt	nt
CN1CCN(CCCNC(=O)c2ccc(/C=C3\Oc4ccccc4N(Cc4ccccc4F)C3=O)cc2)CC1	-4.6	17.4	54.9*	0.9	-0.6	-3.7
CCCN1C(=O)c2ccccc2NC1c1ccc(Br)cc1 (stereo unspecified)	1.1	13.3	68.4*	2.8	68.0*	59.5*
O=C(NC(NC(=S)Nc1ccccc1C(=O)O)C(Cl)(Cl)Cl)c1ccco1 (stereo unspecified)	-0.3	10.7	32.9*	nt	2.1	-4.2
CCCCCNc1nc2sc3c(c2c(=O)n1-c1cccc(Cl)c1)CCN(C)C3	i	21.3	52.1*	nt	109.1*	88.8*
O=C(Cc1cccs1)NC(Cc1c[nH]c2ccccc12)C(=O)O (stereo unspecified)	-0.1	0.7	-0.9	nt	nt	nt
SMILES	BH1578 lux ind	GDH-TPI counter-1	Mtb FBA inh	BioA inh	Mtb FBA inh conf	GDH-TPI counter-2	others
COc1ccc(-c2cc(C(=O)NCC3CCCO3)c3cc(C)ccc3n2)cc1 (stereo unspecified)	-1.0	11.8	76.3*	-1.1	106.8*	72.3*
CC1CCCN(CCCNC(=O)c2cc3c(s2)-c2ccccc2OC3)C1 (stereo unspecified)	i	22.6	nt	0.2	nt	nt
CCC(=O)Nc1ccc2c(c1)OC[C@H](C)N(CC1CCCCC1)C[C@@H](C)[C@@H](OC)CN(C)C2=O	nt	nt	nt	2.2	nt	nt
CN1CCN(C(=O)C[C@H]2C[C@@H]3c4cc(NC(=O)C5CCOCC5)ccc4O[C@@H]3[C@@H](CO)O2)CC1	nt	nt	nt	0.6	nt	nt
CCOC(=O)c1[nH]c2cc(OC)c(OC)cc2c1NC(=O)CN(C)C1CCCCC1	i	39.6*	33.5*	2.0	8.1	-3.0
CCCc1cc(=O)oc2cc(C)cc(OCC(=O)O)c12	-0.1	16.8	97.3*	-0.3	144.3*	109.1*
Cc1nc2oc3c(=O)[nH]cnc3c2c2c1COC(C)(C)C2	-0.6	4.9	44.0*	0.0	13.2	-4.7	GDH-TPI dose=4.75*
CO[C@H]1CN(C)C(=O)c2cccc(C#N)c2OC[C@@H]2O[C@@H](CC[C@H]2OC)CCN(C)C(=O)[C@H]1C	nt	nt	nt	-0.1	nt	nt
O=C(N/N=C/c1cn(Cc2ccccc2)c2ccccc12)c1cc(O)cc(O)c1	-0.3	21.6	3.8	0.0	nt	nt
Cc1ccc(S(=O)(=O)Nc2ccc3c(c2)C(=O)N([C@H](C)CO)C[C@H](C)[C@H](CN(C)Cc2ccc(C(=O)O)cc2)OCCCC[C@H](C)O3)cc1	nt	nt	nt	-1.2	nt	nt
CC(C)NC(=O)N(C)C[C@H]1Oc2ccc(NC(=O)NC3CCCCC3)cc2CC(=O)N([C@H](C)CO)C[C@@H]1C	nt	nt	nt	0.0	nt	nt
Cc1ccc(-c2cnc3c(c2)C(=O)N([C@@H](C)CO)C[C@@H](C)[C@@H](CN(C)C(=O)c2cccc(F)c2)O3)cc1	nt	nt	nt	0.8	nt	nt
CC(=O)Nc1ccc(C2=NN(c3ccccc3)C(c3ccccc3)C2)cc1 (stereo unspecified)	i	6.4	105.2*	-0.9	41.6*	33.3*
CC(C)N(CCn1cnc2c([nH]c3ccccc32)c1=O)C(C)C	i	8.8	7.7	-0.2	nt	nt
CCc1cc(=O)oc2cc(OCC(=O)N3CCC(C(=O)O)CC3)ccc12	-0.4	5.9	27.1*	-0.5	73.7*	70.9*
CCN(CC)CCCN(Cc1cc2cc3c(cc2[nH]c1=O)OCO3)C(=S)NCCOC	i	34.1*	52.4*	-0.6	1.6	0.6
Cc1noc(/C=C/N(C)C)c1S(=O)(=O)N1CCCC(C(=O)N2CCCCC2)C1 (stereo unspecified)	-0.3	24.6	-2.5	-3.3	nt	nt
COc1ccc(S(=O)(=O)N(C)C[C@H]2OCCCC[C@@H](C)Oc3ccc(NC(=O)NC4CCCCC4)cc3C(=O)N([C@@H](C)CO)C[C@@H]2C)cc1	nt	nt	nt	0.0	nt	nt
COC(c1ccccc1)c1nnc(CCC(=O)N(C)CCCC2CCCC2)o1 (stereo unspecified)	-0.3	3.1	28.3*	nt	123.3*	100.0*

Screening data as filed in PubChem BioAssay.
